{"source": "paper PMC4336329", "about": "(PLoS ONE, 2015)", "note": "Screen size: about 310,000 compounds; about 14,000 (4.5%) showed an effect of 50% or more. Effects have a minus sign here. What follows is part of a selection rich in strong results, with near analogues and random picks from the rest.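 Further: peak tail current of the secondary pulse compared with the same well before compound.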"}
{"molecular_target": "human ether-à-go-go-related gene (hERG) potassium channel (human, UniProt Q12809)", "sequence (Q12809 whole entry, looked up)": "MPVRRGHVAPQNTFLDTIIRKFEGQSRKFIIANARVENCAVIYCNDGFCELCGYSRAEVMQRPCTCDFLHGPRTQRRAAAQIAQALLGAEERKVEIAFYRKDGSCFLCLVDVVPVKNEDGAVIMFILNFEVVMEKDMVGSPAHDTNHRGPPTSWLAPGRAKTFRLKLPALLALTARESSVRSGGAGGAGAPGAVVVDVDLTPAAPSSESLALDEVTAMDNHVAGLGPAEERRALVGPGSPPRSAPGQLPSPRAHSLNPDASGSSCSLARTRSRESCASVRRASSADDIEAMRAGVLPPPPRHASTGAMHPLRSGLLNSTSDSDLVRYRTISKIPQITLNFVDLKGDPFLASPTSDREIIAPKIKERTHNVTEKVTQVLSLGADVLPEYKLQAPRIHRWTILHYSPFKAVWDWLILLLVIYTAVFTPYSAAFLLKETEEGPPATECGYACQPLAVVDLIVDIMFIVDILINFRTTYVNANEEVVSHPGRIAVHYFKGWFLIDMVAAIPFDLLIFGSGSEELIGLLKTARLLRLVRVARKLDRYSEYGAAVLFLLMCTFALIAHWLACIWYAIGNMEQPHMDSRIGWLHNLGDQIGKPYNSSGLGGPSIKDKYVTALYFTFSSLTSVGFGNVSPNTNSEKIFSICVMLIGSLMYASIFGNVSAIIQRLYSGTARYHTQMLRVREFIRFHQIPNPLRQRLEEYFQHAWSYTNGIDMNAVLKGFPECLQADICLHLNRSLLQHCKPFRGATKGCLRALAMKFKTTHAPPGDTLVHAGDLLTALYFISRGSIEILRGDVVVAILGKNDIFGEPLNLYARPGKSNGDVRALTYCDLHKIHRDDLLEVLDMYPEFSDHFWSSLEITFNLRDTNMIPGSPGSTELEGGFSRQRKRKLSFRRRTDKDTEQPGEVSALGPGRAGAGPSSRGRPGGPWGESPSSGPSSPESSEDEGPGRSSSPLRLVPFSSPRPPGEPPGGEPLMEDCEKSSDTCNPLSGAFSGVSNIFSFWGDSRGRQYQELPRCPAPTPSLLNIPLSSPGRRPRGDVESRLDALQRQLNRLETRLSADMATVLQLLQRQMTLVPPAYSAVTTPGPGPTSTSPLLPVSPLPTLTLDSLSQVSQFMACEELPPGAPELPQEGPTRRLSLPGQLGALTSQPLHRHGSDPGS", "test": "primary screen, population patch clamp on CHO cells stably expressing hERG; higher = less effect of the substance", "units": {"hERG current change (%, negative = inhibition) at 10uM": "%"}}
{"smiles": "Cc1cc(C)n(-c2nc(SCC(=O)O)c3c4c(sc3n2)COC(C)(C)C4)n1", "hERG current change (%, negative = inhibition) at 10uM": 2.48}
{"smiles": "O=C(NCCC1CCCCN1S(=O)(=O)c1cccs1)C(=O)Nc1ccc(F)cc1", "note": "(centres unmarked)", "hERG current change (%, negative = inhibition) at 10uM": -6.79}
{"smiles": "COc1ccc(CN2CCN(Cc3ccc4ccccc4c3)CC2)cc1OC.O=C(O)C(=O)O", "hERG current change (%, negative = inhibition) at 10uM": -67}
{"smiles": "CCC1CCCCN1CC(=O)c1c(C)[nH]c2cc(C)ccc12", "note": "(centres unmarked)", "hERG current change (%, negative = inhibition) at 10uM": -27.7}
{"smiles": "CCOC(=O)c1ccc(NC(=S)N2CCC(O)CC2)cc1", "hERG current change (%, negative = inhibition) at 10uM": 18}
{"smiles": "COCCNC(=O)CCc1nnc(Cc2ccc(-c3ccccc3)cc2)o1", "hERG current change (%, negative = inhibition) at 10uM": 14.5}
{"smiles": "Cc1ccc(CCNC(=O)CNC(=S)N(Cc2ccccc2)Cc2cccnc2)cc1", "hERG current change (%, negative = inhibition) at 10uM": -55}
{"smiles": "COc1cccc(NC(=O)CN(C)C(=O)c2ccc3c(c2)CC(c2ccccc2)OC3=O)c1", "note": "(centres unmarked)", "hERG current change (%, negative = inhibition) at 10uM": -66.9}
{"smiles": "COc1ccc(C(=O)N/C(=C\\c2ccc([N+](=O)[O-])cc2)C(=O)NC(CCSC)C(=O)O)cc1", "note": "(centres unmarked)", "hERG current change (%, negative = inhibition) at 10uM": 9.2}
{"smiles": "CSc1ccccc1C(=O)NCCOc1cccc(C)c1", "hERG current change (%, negative = inhibition) at 10uM": 17.7}
{"smiles": "Cc1cc(NCCCN2CCOCC2)n2ncc(-c3ccc(Cl)cc3)c2n1", "hERG current change (%, negative = inhibition) at 10uM": 0.66}
{"smiles": "Cc1ccc(-c2nnc(OCc3cccnc3)c3ccccc23)cc1", "hERG current change (%, negative = inhibition) at 10uM": -75.7}
{"smiles": "O=c1c2[nH]c3cccc(Cl)c3c2ncn1CCN1CCCCC1", "hERG current change (%, negative = inhibition) at 10uM": -21.9}
{"smiles": "CN(c1ccccc1)S(=O)(=O)c1cccc(C(=O)OCC(=O)Nc2ccc3[nH]c(=O)[nH]c3c2)c1", "hERG current change (%, negative = inhibition) at 10uM": 19.6}
{"smiles": "Cc1ccc(CN2CCNC(=O)C2CC(=O)NCC(F)(F)F)o1", "note": "(centres unmarked)", "hERG current change (%, negative = inhibition) at 10uM": 14.1}
{"smiles": "CC(NC(=O)c1ccc(NC2=NC3CS(=O)(=O)CC3S2)cc1)c1ccccc1", "note": "(centres unmarked)", "hERG current change (%, negative = inhibition) at 10uM": 12.9}
{"smiles": "Cc1cccc(NC(=O)CN2CCN(C(=O)c3oc4c(Cl)cccc4c3C)CC2)c1C", "hERG current change (%, negative = inhibition) at 10uM": -43.6}
{"smiles": "O=C(NCc1ccccc1)N1CCC(CO)(Cc2cccc(F)c2)CC1", "hERG current change (%, negative = inhibition) at 10uM": -12.8}
{"smiles": "Cc1ccc(C)c(N2CCN(C(=O)CCS(=O)(=O)c3ccc4c(c3)oc(=O)n4C)CC2)c1", "hERG current change (%, negative = inhibition) at 10uM": -48.6}
{"smiles": "COCCCn1c(=O)c2sccc2n2c(CCCC(=O)NCc3ccccc3OC)nnc12", "hERG current change (%, negative = inhibition) at 10uM": -19.9}
{"smiles": "O=C(CN1C(=O)NC2(CCCC2)C1=O)N1CCN(S(=O)(=O)c2cccc(F)c2)CC1", "hERG current change (%, negative = inhibition) at 10uM": 22.2}
{"smiles": "O=C(CN1C(=O)CNC1=O)Nc1cccc(C(F)(F)F)c1", "hERG current change (%, negative = inhibition) at 10uM": 8.56}
{"smiles": "CCOC(=O)C1CCCN(C(=O)c2sc3nc(C)nc(N4CCOCC4)c3c2C)C1", "note": "(centres unmarked)", "hERG current change (%, negative = inhibition) at 10uM": -3.42}
{"smiles": "COc1ccc2c(c1)[nH]c1c(=O)n(CCCn3ccnc3)cnc12", "hERG current change (%, negative = inhibition) at 10uM": -35.1}
{"smiles": "CNc1oc(C)nc1S(=O)(=O)c1ccc(C)cc1", "hERG current change (%, negative = inhibition) at 10uM": 10.6}
{"smiles": "COc1cc(C(=O)Nc2ccc3c(c2)Cc2ccccc2-3)cc(OC)c1OC", "hERG current change (%, negative = inhibition) at 10uM": 0.538}
{"smiles": "CN(CC(=O)Nc1ccccc1C(F)(F)F)C(=O)CCc1nc2sc3c(c2c(=O)[nH]1)CCCC3", "hERG current change (%, negative = inhibition) at 10uM": 7.94}
{"smiles": "COc1ccc(NS(=O)(=O)c2cccc(C(=O)NNC(=O)NCCCl)c2)cc1", "hERG current change (%, negative = inhibition) at 10uM": 20.3}
{"smiles": "CCOC(=O)C1CCN(c2cc(C)nc3ccc(OC)cc23)CC1", "hERG current change (%, negative = inhibition) at 10uM": -73.8}
{"smiles": "CCc1ccc(N(C(=O)c2csnn2)C(C(=O)NC(C)(C)C)c2ccccn2)cc1", "note": "(centres unmarked)", "hERG current change (%, negative = inhibition) at 10uM": -42.7}
{"smiles": "CC(C)n1cnnc1SCC(=O)NCC(=O)Nc1ccc(F)cc1", "hERG current change (%, negative = inhibition) at 10uM": 11.2}
{"smiles": "O=C1c2ccccc2C(=O)N1CSc1nnnn1-c1ccccc1", "hERG current change (%, negative = inhibition) at 10uM": -3.73}
{"smiles": "Cc1c(C(C)O)nnn1-c1nonc1N", "note": "(centres unmarked)", "hERG current change (%, negative = inhibition) at 10uM": -2.42}
{"smiles": "Cc1ccc(-c2cnco2)cc1", "hERG current change (%, negative = inhibition) at 10uM": 11.9}
{"smiles": "C=CCn1cnc2c(sc3nc(C)cc(C)c32)c1=O", "hERG current change (%, negative = inhibition) at 10uM": -6.75}
{"smiles": "Cc1ccc(C(=O)N2CCN(S(=O)(=O)c3ccc(C)c([N+](=O)[O-])c3)C2)cc1", "hERG current change (%, negative = inhibition) at 10uM": -42.7}
{"smiles": "CCOP(=S)(OCC)SCC(=O)NC(C(=O)O)C(C)C", "note": "(centres unmarked)", "hERG current change (%, negative = inhibition) at 10uM": 7.13}
{"smiles": "O=C(Nc1ccccc1N1CCN(C(=O)c2ccc(Cl)cc2)CC1)c1cc(Br)ccc1Cl", "hERG current change (%, negative = inhibition) at 10uM": -67.7}
{"smiles": "CCOC(=O)c1c(NC(=O)c2ccccc2C(=O)O)sc2c1CCCC2", "hERG current change (%, negative = inhibition) at 10uM": 18}
{"smiles": "CCOc1cc(CNCCc2ccc(S(N)(=O)=O)cc2)ccc1OCC(=O)NC(C)(C)C.Cl", "hERG current change (%, negative = inhibition) at 10uM": 4.8}
{"smiles": "CCCCOc1ccc(C(=O)N/C(=C/C=C/c2ccccc2)C(=O)NCCCO)cc1", "hERG current change (%, negative = inhibition) at 10uM": -28.7}
{"smiles": "Cc1ccc(NC(=O)C2CCCN(C(=O)c3ccc(Cl)cc3)C2)c(C)c1", "note": "(centres unmarked)", "hERG current change (%, negative = inhibition) at 10uM": -59}
{"smiles": "O=C1C=C(c2ccc3ncccc3c2)C[C@@H](c2ccc(F)cc2)C1", "hERG current change (%, negative = inhibition) at 10uM": -62.5}
{"smiles": "CC(C)C1N(C(=O)CN2CCCC2)CCN1S(=O)(=O)c1ccccc1", "note": "(centres unmarked)", "hERG current change (%, negative = inhibition) at 10uM": 11}
{"smiles": "CC1CCN(CCCOc2ccc(Br)cc2Cl)CC1", "hERG current change (%, negative = inhibition) at 10uM": -72.8}
{"smiles": "Cc1ccnc(NC(=O)CNC(=O)c2ccc3ccccc3c2)c1", "hERG current change (%, negative = inhibition) at 10uM": -12.5}
{"smiles": "Cc1ccc(NC(=O)C(=S)NCc2ccco2)cc1", "hERG current change (%, negative = inhibition) at 10uM": 7.1}
{"smiles": "Cc1cccc(-c2ncc(CN3CCCC(CO)(Cc4ccccc4C)C3)cn2)c1", "note": "(centres unmarked)", "hERG current change (%, negative = inhibition) at 10uM": -11.4}
{"smiles": "CCCN(CCC)Cc1c(C(=O)N/N=C/c2ccncc2)nnn1-c1nonc1N", "hERG current change (%, negative = inhibition) at 10uM": -64.1}
{"smiles": "Cn1c2ccccc2c2cc(/C=C(\\NC(=O)c3ccccc3)C(=O)O)ccc21", "hERG current change (%, negative = inhibition) at 10uM": 9.22}
{"smiles": "O=c1[nH]c2ccc(Cl)cc2c(O)c1Cc1ccccc1", "hERG current change (%, negative = inhibition) at 10uM": 12.6}
{"smiles": "Cc1ccc2c(c1)C1CN(C)CCC1N2C(=O)c1ccccc1NS(=O)(=O)c1cccc(C(F)(F)F)c1.Cl", "note": "(centres unmarked)", "hERG current change (%, negative = inhibition) at 10uM": -48.5}
{"smiles": "O=C(CCCCn1c(=O)[nH]c2ccsc2c1=O)NCC1CCCO1", "note": "(centres unmarked)", "hERG current change (%, negative = inhibition) at 10uM": 4.17}
{"smiles": "CC(C)CCN1CCN(CC(c2ccccc2)c2ccccc2)CC1CCO", "note": "(centres unmarked)", "hERG current change (%, negative = inhibition) at 10uM": -82.3}
{"smiles": "COc1ccc(-c2c[n+](CC(=O)c3cccs3)c3n2CCC3)cc1.[Br-]", "hERG current change (%, negative = inhibition) at 10uM": 10.4}
{"smiles": "CCCc1cc2c(cc1NC(=O)c1ccc(C(C)(C)C)cc1)OCO2", "hERG current change (%, negative = inhibition) at 10uM": -13.8}
